The list is not random: actives were taken first. Their share in the collection is about 21%.
Shiga toxin inh = blocks Shiga toxin action in Vero cells | Vero cells, Shiga toxin protein synthesis inhibition reporter | inhibition, % at 38.7 µM | hit rate 9.2% among 290,000 | AID 2315; in the data active = inhibition mostly above about 28%, no sharp cut-off; inactive = mostly below about 43%; also: 0% is about no effect
Pf growth 96h = inhibits malaria parasite growth, 96 h. P. falciparum luciferase reporter growth, 96 h. AID 504834. hit rate 6.9% among 320,000. Potency, µM (series often up to 28.7 µM), without a hit: top-dose activity change, negative = inhibition, hits mostly inhibitors; also: potency is read from the fitted curve at half-maximal effect; % is scaled to controls: 0 for no effect and ±100 for the full control effect
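P. falciparum expressing integrated firefly luciferase grown in erythrocytes (2% hematocrit, 0.05% parasitemia final) with compounds for 96 hours at 37 C, 5% CO2. Growth inhibition read as loss of luminescence after adding luciferase detection reagent.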
Pf growth 48h = inhibits P. falciparum growth in the first generation, 48 h | P. falciparum luciferase growth in erythrocytes, 48 h | Potency, µM (titrated, usually from 28.7 µM), for inactives: top-dose activity change, negative = inhibition, hits mostly inhibitors | hit rate 5.9% among 310,000; also: potency is read from the fitted curve at half-maximal effect; % is scaled to controls: 0 for no effect and ±100 for the full control effect
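Parasite viability was followed by luminescence of a genomically integrated firefly luciferase. Cultures held 0.1% parasitemia at 2% hematocrit (final), incubated under 5% CO2 at 37 C.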
CHX counter = counter-screen for Shiga toxin inhibitors: cycloheximide protein synthesis inhibition. cell reporter, cycloheximide protein synthesis inhibition counterscreen. max response, %. hit rate 12% among 300,000; in the data active = max response mostly above about 13%, no sharp cut-off; inactive = mostly below about 14%; also: read at 38.3 µM for the half of the compounds with a filed dose; 0% is about no effect
Active calls of the source: *; ? = inconclusive; . = not tested or not shown; + = active, no number. Unless noted, calls follow the shape of the dose curve; as a rule, active = well fitted inhibition curve with a large enough effect; inconclusive = small, poorly fitted or top-dose-only effect, or another doubt; inactive = no such curve, though single readings can be large or run the other way.

SMILES | Shiga toxin inh | Pf growth 96h | Pf growth 48h | CHX counter
O=C(NC(=S)N(Cc1ccccc1)c1ccccn1)C1CCCCC1 | 8.6 | -4.2% | 25.1% | 7.9
O=C(Nc1ccccc1)Nc1cccc(-c2nnco2)c1 | 47.9* | -23.5% | -4.7% | 20.3*
CCOc1ccc(-n2nc3ccc(N)cc3n2)cc1 | 30.9* | 43.4% | -7.9% | 35.7*
COc1cc2c(cc1OC)C(c1cc(Br)ccc1F)N(C(=O)CCl)CC2 (stereo not given) | -11.2 | ? | 8.28µM* | 3.1
Cc1cccc(N/C(=N/S(=O)(=O)c2ccccc2)c2ccccc2)n1 | 50.3 | 74.6% | 33.7% | 15.0*
CN(CC(=O)Nc1ccc(N2CCOCC2)cc1)C(=O)CCc1cc(C(C)(C)C)c(O)c(C(C)(C)C)c1 | . | 9.28µM* | 3.29µM* | .
CCNC(=S)NS(=O)(=O)c1ccc(CC)cc1 | -19.7 | ? | 6.9% | -1.3
O=C(Cc1cccs1)NCc1ccccc1 | 26.0 | ? | 56.8% | 9.9
Cc1ccc(S(=O)(=O)c2c(O)c3ccc(C(=O)O)cc3[nH]c2=O)cc1 | 4.0 | 4.9% | 3.0% | -8.7
CC1CCCCC1NC(=O)CCS(=O)(=O)c1cc2c(cc1Cl)NC(=O)CO2 (stereo not given) | -4.1 | -4.6% | 4.6% | -2.0
CCn1c(=O)c(-c2nc3ccccc3[nH]2)c(O)c2ccccc21 | 34.9 | ? | -17.3% | 21.9*
Cc1ccc(OCc2cc(C(=O)NC(C)Cc3cccnc3)no2)cc1C (stereo not given) | 98.3* | 18.7% | -1.3% | 34.6*
CCOC(=O)c1ccc(NC(=O)N2CCCCC2)cc1 | 78.5* | 210.8% | . | 41.4*
O=C(NCc1ccco1)c1cc(-c2cccc(Cl)c2)on1 | 37.8* | 37.7% | 20.6% | 33.4*
CCCCC(=O)Nc1cccc(NC(=O)c2ccc3c(c2)OCO3)c1 | 11.8 | 53.6% | 7.9% | 13.6*
Cc1ccc[n+](CC2OCc3ccccc3CO2)c1 | -15.5 | ? | ? | -1.8
O=C(NCc1ccco1)c1cc(-c2ccc(Cl)cc2)on1 | 76.9 | -7.6% | 76.4% | 19.9*
CC(C)(C)c1ccc(C(=O)NCC(=O)NCC(C)(C)N2CCOCC2)cc1 | . | 40.4% | 11.1% | .
CCN(Cc1ccccc1)C(c1cc2cc(C)ccc2[nH]c1=O)c1nnnn1CCOC (stereo not given) | 31.4 | 11.7µM* | ? | -4.1
Cc1ccc(-c2cc(-c3ccc(F)cc3)n[nH]2)c(O)c1 | 101.1* | ? | -0.5% | 50.7*
O=C(Nc1cccc(S(=O)(=O)NC2=NCCCCC2)c1)c1cc(-c2ccco2)nc2ccccc12 | -7.3 | ? | ? | -0.9
COc1ccc2nc(SCC(=O)Nc3nccs3)[nH]c2c1 | 43.0* | 173.2% | 13.7% | 19.7*
O=C(CSc1nnc(C2CC2)n1-c1ccccc1)N1CCNC1=O | . | 18.0% | 36.3% | .
Cc1ccccc1NC(=O)CCNS(=O)(=O)c1ccc2c(c1)CCC(=O)N2 | -2.2 | ? | 33.7% | -2.0
C=CCN(CC=C)C(=S)NC(=O)c1ccc(OC)cc1 | 23.2 | 26.8% | ? | 1.5
SMILES | Shiga toxin inh | Pf growth 96h | Pf growth 48h | CHX counter
CCOc1cccc(CNCCO)c1OCc1ccc(Cl)cc1Cl | -5.9 | ? | ? | -5.2
COc1ccc(NC(=S)NC(=O)c2ccccc2)cn1 | 132.0* | 207.8% | 39.1% | 69.2*
CCc1ccccc1NC(=S)N(CCc1ccncc1)C(C)C | -9.0 | -20.6% | -12.9% | -5.9
c1ccn2c(SCc3ccc4c(c3)OCO4)nnc2c1 | 113.6* | 57.0% | 60.1% | 40.3*
Cc1ccc(NC(=O)CCNS(=O)(=O)c2ccc(OC(F)(F)F)cc2)c(O)c1 | -14.1 | 11.9% | 19.5% | 1.0
O=C(CCc1ccccc1)N=C1SC2CS(=O)(=O)CC2N1Cc1ccc(F)cc1 (stereo not given) | -6.4 | 42.5% | -0.3% | 12.8
CCOC(=O)NC1(Nc2ccc(Cl)cn2)Oc2ccccc2O1 | 34.3 | ? | 26.5% | 8.1*
CCc1ccc(S(=O)(=O)Nc2cc(SCC(=O)O)c(O)c3ccccc23)cc1 | 29.7* | ? | 7.38µM* | 8.8
COc1ccc(-n2c(C)cc(C(=O)Cn3nnc4ccccc4c3=O)c2C)cc1 | 18.3 | -29.6% | ? | 15.4*
Cc1ccc(OCCCn2c(CO)nc3ccccc32)cc1 | 67.0* | 6.8% | 64.8% | 18.4*
Cc1[nH]c2ccccc2c1/C=N/NC(=O)Nc1ccccc1 | + | 74.4% | 27.3% | 27.8*
O=C(Nc1nc(-c2ccccn2)cs1)C1CC1 | 42.5* | ? | ? | 31.5*
Cc1csc(NC(=O)CSc2ncc(-c3ccccc3)[nH]2)n1 | 10.2 | 30.6% | 72.8% | 29.5*
COc1cc2cc(C(=O)N3CCN(Cc4ccc5c(c4)OCO5)CC3)c(=O)oc2cc1OC | -6.9 | 7.8% | -6.8% | -0.5
CC1CCC2(CC1)NC(=O)N(NC(=O)c1cccc(N(C)C)c1)C2=O (stereo not given) | . | -7.8% | -20.0% | .
O=S(=O)(/N=C(/Nc1ccccn1)c1ccccc1)c1ccccc1 | 12.0 | 6.5% | 7.3% | 3.1
NNC(=O)CCCCCCCCCCOCCCCO | 19.1 | ? | ? | 24.5
CC(C)N1C(=O)CC(Nc2ccc(N3CCOCC3)cc2)C1=O (stereo not given) | 29.7 | 67.8% | . | 39.4*
O=C(O)c1cccc(S(=O)(=O)Nc2ccc([N+](=O)[O-])cc2O)c1 | -11.9 | 49.1% | 6.7% | -3.0
O=C(O)c1ccc(N/N=C/c2ccc3c(c2)OCO3)cc1 | -41.0 | -14.0% | ? | -10.6
CCOc1cc(/C=C/c2cc(C(F)(F)F)[nH]c(=O)n2)ccc1O | -13.0 | 21.8% | ? | -2.6
O=[N+]([O-])c1ccc(CP(=O)(c2ccccc2)c2ccccc2)cc1 | 11.3 | -11.2% | -8.0% | -1.7
O=C(CCC1N=C2c3ccccc3N=C(SCc3ccc(F)cc3)N2C1=O)NCc1ccco1 (stereo not given) | 30.4 | ? | ? | 18.6*
O=C(Nc1ccc(COc2ccccc2)cc1)Nc1cccc(C(=O)O)c1 | 19.6 | 292.4% | . | 17.2*
CCOC(=O)C1(CC2CC2)CCN(Cc2cn(C)c3ccccc23)CC1 | 17.8 | -2.9% | ? | -4.4
SMILES | Shiga toxin inh | Pf growth 96h | Pf growth 48h | CHX counter
Cc1cccc(N(C(=O)c2snc(C(N)=O)c2N)C(C(=O)NCC2CCCO2)c2ccc(N(C)C)cc2)c1 (stereo not given) | 2.4 | 40.3% | 13.1µM* | -4.6
S=C(NCc1ccccc1)NCc1cccc(CNC(=S)NCc2ccccc2)c1 | -9.2 | 0.1% | -11.5% | -2.0
Cc1c(NS(=O)(=O)c2cc(C(=O)NCCN(C)C)ccc2Cl)c(=O)n(-c2ccccc2)n1C | 1.0 | 1.1% | . | -5.9
COc1cc(OC)c(C2C(C(=O)O)c3ccccc3C(=O)N2C)cc1OC (stereo not given) | -3.3 | 14.7µM* | 2.6% | 10.9
O=C(c1cn(Cc2ccccc2)nc1-c1ccc(Cl)cc1)N1CCN(c2ccccn2)CC1 | . | 9.28µM* | 13.1µM* | .
CCc1ccc2oc(-c3ccc(NC(C)=O)cc3)nc2c1 | 145.0* | -0.3% | 10.6% | 60.8*
CCCS(=O)(=O)N1CCN=C1SCc1cccc(C)c1 | 3.0 | 10.4% | 2.3% | -3.9
COCc1cc(C)nc(SCC(=O)Nc2ccc(C)c(C)c2)c1C#N | 97.8* | 23.5% | 92.7% | 43.9*
COc1ccc(-c2nnc(NC(=O)Cc3ccccc3)s2)c(OC)c1 | 11.6 | 87.8% | 88.0% | -1.5
COc1cccc(CN2CC(C(=O)NCCCCc3ccccn3)CCC2=O)c1 (stereo not given) | -2.9 | 0.0% | -25.6% | 1.8
CC1CN(c2nc3ccccc3nc2SCC(=O)Nc2ccc(F)cc2)CC(C)O1 (stereo not given) | 11.6 | 1.4% | ? | 10.0
